Bioassay records deposited in PubChem BioAssay by National Center for Advancing Translational Sciences (NCATS).
RORgamma inh: ROR gamma (mouse) transcription inhibition; P51450; AID 2551; Potency, µM (highest dose often 53.6 µM), for inactives: at the highest dose activity change, negative = inhibition, hits mostly inhibitors; Drosophila S2 Gal4-RORgamma UAS-luciferase reporter, 20 h; 5.4% of 310,000 active; also: nearly all actives have a fitted effect of over 60% in size
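Stable Schneider cell line, Gal4 DNA-binding domain fused to ROR gamma, UAS-luciferase. Cmpd 1 hr RT → CuSO4 700 uM final → 20 hr RT → luciferase reagent 10 min → luminescence.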
TDP1 inh: blocks human tyrosyl-DNA phosphodiesterase 1; recombinant TDP1, AlphaScreen DNA substrate cleavage; AID 485290; Q9NUW8; Potency, µM (titrated, usually from 130 µM), for inactives: at the highest dose activity change, negative = inhibition, usual class: inhibitors; 0.28% of 350,000 active; also: nearly all actives have a fitted effect of over 40% in size
Target sequence (Q9NUW8 whole entry, looked up): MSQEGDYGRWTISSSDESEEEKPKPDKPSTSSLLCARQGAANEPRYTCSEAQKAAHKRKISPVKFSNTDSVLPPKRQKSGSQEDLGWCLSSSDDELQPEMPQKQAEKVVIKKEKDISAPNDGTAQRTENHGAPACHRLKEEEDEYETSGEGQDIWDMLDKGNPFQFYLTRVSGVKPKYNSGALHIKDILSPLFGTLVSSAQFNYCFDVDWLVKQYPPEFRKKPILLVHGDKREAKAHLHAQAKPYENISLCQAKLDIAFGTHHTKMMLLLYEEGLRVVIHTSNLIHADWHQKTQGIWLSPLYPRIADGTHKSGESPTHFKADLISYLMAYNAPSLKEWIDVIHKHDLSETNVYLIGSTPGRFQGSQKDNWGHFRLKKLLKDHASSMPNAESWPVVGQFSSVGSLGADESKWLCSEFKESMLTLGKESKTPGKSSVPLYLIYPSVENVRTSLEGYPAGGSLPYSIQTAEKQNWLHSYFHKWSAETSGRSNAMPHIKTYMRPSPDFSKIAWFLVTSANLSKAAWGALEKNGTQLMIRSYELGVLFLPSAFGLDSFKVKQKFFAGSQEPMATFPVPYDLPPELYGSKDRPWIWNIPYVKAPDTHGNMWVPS
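Steps: enzyme plus compound, 15 min RT; add biotin/phosphotyrosine-FITC oligonucleotide (15 nM final), react 5 min; add donor/acceptor beads (10 ug/ml final), 10 min; read AlphaScreen. Tdp1 at 1 nM final.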
TDP1 cell noCPT: qHTS for Inhibitors of human tyrosyl-DNA phosphodiesterase 1 (TDP1): qHTS in cells in absence of CPT; 15% of 420,000 active; AID 686978, 2013; Potency, µM (top dose mostly 46.2 µM), for inactives: at the top dose activity change, negative = growth inhibition, most hits filed as inhibitors; DT40 Tdp1-/- hTDP1 cells, no CPT, ATP luminescence, 48 h; also: nearly all actives have a fitted effect of over 55% in size
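Growth kinetics read by CellTiter-Glo luminescence after ≥48 hr at 37 °C. Cells: DT40 Tdp1-/- stably carrying human TDP1, 400 per well, compound exposure in the absence of CPT (DMSO vehicle).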
Gal4-VP16 FLuc: counter-screen for ROR gamma inhibitors: Gal4-VP16 reporter | Drosophila S2 Gal4-VP16 UAS-luciferase, luminescence, 20 h | 3.5% of 310,000 active | AID 2546 | Potency, µM (doses to about 53.6 µM), for inactives: at the highest dose activity, negative = inhibition, hits mostly inhibitors;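 also: Gal4-VP16 expression switched on by copper sulfate through the metallothionein promoter; nearly all actives have a fitted effect of over 50% in size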
DT40 TDP1 CPT: growth inhibition of DT40 Tdp1-/-;hTDP1 cells with camptothecin (screen for TDP1 inhibitors); chicken DT40 Tdp1-/-;hTDP1 cells + 20 nM CPT, ATP luminescence, 48 h; Potency, µM (series often up to 46.2 µM), without a hit: top-dose activity change, negative = growth inhibition, most hits filed as inhibitors; 12% of 420,000 active; also: nearly all actives have a fitted effect of over 55% in size
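Cell growth measured by CellTiter-Glo luminescence after a minimum 48 h, 37 C compound exposure with 20 nM CPT in Tdp1-knockout DT40 cells stably expressing hTDP1, seeded 400/well; qHTS titration format.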
Numbers without * were called inactive; u = inconclusive; x = not tested or not shown; ! = not active in a repeat; [ ] = another dose, or the depositor's remark. In the library only some 19% were active in any assay of this set; here they are far more common. Calls follow the shape of the dose curve; as a rule, active = well fitted curve in the direction sought with a large enough effect; inconclusive = small, poorly fitted or top-dose-only effect, or another doubt; inactive = no such curve, though single readings can be large; an effect the other way counts as inactive or inconclusive. % is scaled to controls: 0 for no effect and ±100 for the full control effect; potency is read from the fitted curve at half-maximal effect.

SMILES	RORgamma inh	TDP1 inh	TDP1 cell noCPT	Gal4-VP16 FLuc	DT40 TDP1 CPT
Cc1c(C(c2ccc(O)cc2)c2c(O)c3ccccc3oc2=O)c(=O)n(-c2ccccc2)n1C (centres undefined)	5.1%	-2.9%	9.4%	-3.6%	u
CC(C)Nc1ccc(Nc2ccccc2)cc1	u	3.6%	6.51µM*	u	6.51µM*
CCN(CC)C(=O)c1ccc2c(c1)C1C(Cl)C(Sc3ccccc3[N+](=O)[O-])CC1C(C(=O)O)N2 (centres undefined)	-3.4%	2.6%	20.6µM*	u	u
C=CCn1c(O)c(C(C)=Nc2cccc(C(F)(F)F)c2)c(=O)[nH]c1=O	25.1%	-3.9%	-15.7%	0.6%	0.0%
COC(=O)C1=C(c2cc3ccccc3o2)C[C@@H]2CC[C@H]1N2C(=O)NCc1cccc2ccccc12	x	x	16.4µM*	x	u
COc1ccc(NC(C)=O)cc1NC(=O)c1cccn(Cc2ccccc2)c1=O	x	3.3%	-19.6%	x	-17.7%
CCOc1ccc(NC(=O)c2ccc(NC(=O)COC(=O)Cc3ccccc3)cc2)cc1	11.5%	5.4%	-1.9%	u	-5.9%
O=C1NC(=S)SC1=Cc1ccc(N(CCCl)CCCl)cc1	x	x	16.4µM*	x	13µM*
CN1CC[C@]23c4c5ccc(O)c4O[C@H]2[C@@H](O)C=C[C@H]3[C@H]1C5	x	x	-25.4%[92.5 µM]	x	-9.9%[92.5 µM]
c1ccc(CN2CCc3nc4ccccc4cc3C2)cc1	5.2%	x	-18.1%	6.0%	u
COc1cccc(C2=CC(c3cc(Br)ccc3F)n3nnnc3N2)c1 (centres undefined)	x	8.5%	1.3µM*	x	1.3µM*
COc1cc(/C=C2\C(=O)NC(=O)N(c3ccccc3)C2=O)cc(OC)c1OC	u	-1.6%	-2.9%	6.9%	-3.6%
CCOP(=S)(OCC)O/N=C(\C#N)c1ccccc1	x	x	-28.1%	x	-1.4%
CCOC(=O)c1ncn2c1[C@H]1CCCN1C(=O)c1cc(OC)ccc1-2	9.4%	2.4%	u	6.0%	u
COc1cccc(OCc2cc(C(=O)N3C[C@H]4C[C@@H](C3)c3cccc(=O)n3C4)no2)c1	1.5%	x	-1.9%	u	4.5%
COc1cc(C)cc(CN2CC=C(c3ccccc3)CC2)c1O	11.2µM*	8.0%	u	u	16.4µM*
COC(=O)c1c(C)n(Cc2ccc3c(c2)OCO3)c2ccc(O)cc12	u	8.2%	-23.6%	u	u
Cc1cc(C)n2nc(SC(C)C(=O)N3CCC4(CC3)OCCO4)nc2n1 (centres undefined)	-18.0%	2.9%	5.5%	-2.5%	-1.0%
CN(C)C(=O)Oc1ccc2oc(=O)cc(-c3cc4ccccc4o3)c2c1	12.3%	1.4%	-12.6%	-5.8%	-23.2%
CCOC(=O)[C@]12Cc3c(cc(OC)c(OC)c3OC)[C@H]1N(Cc1ccccc1)C(=O)c1ccccc12	x	x	16.4µM*	x	u
CC(C)(C)n1cc(C(=O)c2ccccc2)cc1-c1ccccc1	5.7%	12.3%	u	10.2%	25.9µM*
CCC1(CC)C(=O)C=CNC1=O	0.9%	-6.8%[56.1 µM]	0.4%	-3.1%	5.7%
C[C@H](CO)N1C[C@H](C)[C@@H](CN(C)C(=O)c2ccc3c(c2)OCO3)Oc2cc(/C=C/c3ccccc3)ccc2S1(=O)=O	x	x	8.2µM*	x	20.6µM*
CCOc1cc(CN2CCN(C(=O)Cc3ccccc3)CC2)ccc1OC	7.9%	x	u	4.9%	-25.0%
CCc1ccc(N2C(=O)NC(=O)/C(=C\C=C\c3ccco3)C2=O)cc1	22.4%	-1.2%	3.26µM*	-5.4%	3.66µM*
SMILES	RORgamma inh	TDP1 inh	TDP1 cell noCPT	Gal4-VP16 FLuc	DT40 TDP1 CPT
Cc1ccc2oc(-c3ccccc3)cc(=O)c2c1	u	-8.2%[56.1 µM]	-16.5%	u	-27.8%
O/N=C1\CCC2CN(C3CCCCC3)CC2C1 (centres undefined)	-2.1%	4.2%	-28.6%	-0.9%	1.6%
Cc1ccc([C@H]2C[C@@H](O)[C@H](n3cc(COC(=O)c4ccccc4)nn3)CN2C(=O)C2CCCCC2)cc1	x	x	u	x	-23.2%
CC(C)C[C@@H]1CN(CCCC[C@H]2CNC(=O)C(=O)N2CCC2CCCCC2)C(=O)C(=O)N1CCC1CCCCC1	x	x	-24.0%	x	-21.3%
O=[N+]([O-])c1ccc(NCc2ccccc2)c2nonc12	-2.9%	-3.0%	-13.4%	-4.7%	-28.0%
COC(=O)C1=C(c2cc3ccccc3s2)C[C@@H]2CC[C@H]1N2C(=O)N1CCC(C)CC1	x	x	2.59µM*	x	5.17µM*
CCOc1ccc(S(=O)(=O)N(CC(=O)NCc2ccccc2OC)c2ccccc2)cc1	x	x	16.4µM*	x	14.6µM*
CCOC(=O)[C@]12Cc3c(cc(OC)c(OC)c3OC)[C@H]1N(C)C(=O)c1ccccc12	x	x	20.6µM*	x	u
CCN(CC)C(=O)Oc1cc2c(-c3cc4cccc(OC)c4o3)cc(=O)oc2cc1C	9.7%	2.0%	23.1µM*	-11.4%	16.4µM*
OC(CCNCCc1c[nH]c2ccccc12)C(F)(F)Cl (centres undefined)	5.5%	5.9%	5.3%	-0.4%	8.5%
CCOc1ccc(Cl)cc1CNCCc1ccccc1F	-27.3%	-0.6%	-26.3%	-12.8%	-3.7%
COc1ccc(CCN(C)Cc2ccncc2)cc1OC	-11.6%	4.3%	-17.1%	2.1%	-12.7%
CC(C)(C)n1nnnc1C(C1CC1)N1CCC2(CC1)C(=O)NCN2c1ccccc1 (centres undefined)	x	x	16.4µM*	x	u
Cc1cccc(C)c1NC1=NCCCS1	10µM*!	9.5%[56.1 µM]	u	-2.0%	u
O=C(NCC1=C(c2ccc3ccccc3c2)C[C@@H]2CC[C@H]1N2Cc1ccco1)c1ccc([N+](=O)[O-])cc1	x	x	16.4µM*	x	u
Cc1cccc(C)c1-n1nnnc1C(c1ccnc2ccccc12)N1CCC2(CC1)C(=O)NCN2c1ccccc1 (centres undefined)	x	x	14.6µM*	x	23.1µM*
CC(C)CNP(=S)(c1ccccc1)C(C)(C)C (centres undefined)	7.94µM*	x	1.8%	u	u
Cc1cccc(C(=O)Nc2ccc3c(c2)CC2(C(=O)N(C)C(=O)N(C)C2=O)C2CCCN32)c1 (centres undefined)	14.8%	3.7%	23.0%	10.6%	3.1%
CCCCCCCCCCCCCCCC[N+](C)(C)C	u	8.5%	1.84µM*	u	2.31µM*
CC(C)(O)/C=C/C(=O)[C@](C)(O)C1[C@H](O)C[C@@]2(C)C3CC=C4C(C[C@H](O)[C@@H](O)C4(C)C)[C@]3(C)C(=O)C[C@]12C (some centres undefined)	x	0.6%	0.326µM*	x	0.291µM*
Cc1c(CCNS(=O)(=O)c2ccccc2)sc2nc(-c3ccc(Cl)cc3)nn12	x	2.6%	9.2µM*	x	7.31µM*
COC(=O)Cn1cc(C=C2C(=O)N(C)C(=O)N(C)C2=O)c2ccccc21	-14.4%	x	6.9%	-5.8%	-0.4%
CCn1c(N)c(C(=O)NC)sc1=S	2.2%	6.5%	16.4µM*	0.8%	18.4µM*
COC(=O)C1=C(c2ccc(Cl)c(C(F)(F)F)c2)C[C@@H]2CC[C@H]1N2C(=O)NCC1CC1	x	-2.1%	18.4µM*	x	14.6µM*
